The text below walks through data of PubChem BioAssay (Tox21).

Records with an inconclusive call do not appear. Entries that show only a call come without a potency. The source made the active and inactive calls. Calls follow the shape of the full dose curve.

Beta-2 adrenergic receptor (Homo sapiens), sequence (P07550 whole entry, looked up): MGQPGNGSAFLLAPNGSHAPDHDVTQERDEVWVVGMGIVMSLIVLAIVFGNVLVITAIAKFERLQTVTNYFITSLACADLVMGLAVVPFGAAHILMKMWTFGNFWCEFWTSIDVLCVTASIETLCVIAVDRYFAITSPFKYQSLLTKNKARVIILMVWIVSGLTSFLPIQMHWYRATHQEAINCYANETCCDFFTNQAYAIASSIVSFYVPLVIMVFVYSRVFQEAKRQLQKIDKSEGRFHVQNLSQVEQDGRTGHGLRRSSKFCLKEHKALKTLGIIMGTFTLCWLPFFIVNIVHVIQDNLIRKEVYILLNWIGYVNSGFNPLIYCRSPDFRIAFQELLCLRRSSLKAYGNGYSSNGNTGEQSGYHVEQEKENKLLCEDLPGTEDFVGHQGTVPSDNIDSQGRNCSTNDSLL

The first experiment concerns the target Beta-2 adrenergic receptor (Homo sapiens) (UniProt P07550). Briefly: Adrenergic beta2 receptor (ADRB2) small molecule antagonists, cell-based qHTS assay (AID 1963592). Also: nearly all actives have a fitted effect of over 50% in size. To be noted: CHO-ADRB2 cells, isoproterenol-stimulated cAMP HTRF ratio, 0.5 h; series mostly up to 92.4 µM. The method, boiled down:
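Assay format: CHO-ADRB2 cells, 18-20hr seeding at 37C/5% CO2, then compound plus 1nM isoproterenol agonist mix for 0.5hr RT. Homogeneous time-resolved fluorescence cAMP detection after 1hr, expressed as 665/615 nm ratio.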
In the case of `COc1cc([C@@H]2c3cc4c(cc3[C@@H](O[C@@H]3O[C@@H]5CO[C@@H](C)O[C@H]5[C@H](O)[C@H]3O)[C@H]3COC(=O)[C@H]23)OCO4)cc(OC)c1O`, the Potency entry is “inactive”.

Consider `Cc1nc(-c2ccccn2)ncc1C(=O)Nn1cc(C)c2cc(F)ccc21`, for which the Potency result was “inactive”.

Take `COCCOC`: the Potency entry was “inactive”.

`CC(C)(C(=O)O)c1ccc(C(O)CCCN2CCC(C(O)(c3ccccc3)c3ccccc3)CC2)cc1` (stereo unspecified): the Potency entry was “inactive”.

Take `CC(=O)N(C)C`: the Potency entry is “inactive”.

In the case of `CCCCCCCC1CCC(=O)O1` (stereo unspecified), the Potency result was “inactive”.

Another experiment has the same target. Put plainly: Adrenergic beta2 receptor (ADRB2) small molecule agonists, cell-based qHTS assay (AID 1963593).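 Also: CHO cells stably overexpressing human ADRB2.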 As to conditions: CHO-ADRB2 cells, cAMP HTRF, 30 min; series mostly up to 92.4 µM. The method, boiled down:
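CHO cells stably over-expressing ADRB2 were plated overnight at 37C, then dosed with compounds plus a stimulation mix containing 100uM IBMX and 25uM Ro-20-1724 for 0.5hr at room temperature. cAMP was measured by HTRF competition, 1hr.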
On to `COc1c2occc2cc2ccc(=O)oc12`, for which the Potency result is “inactive”.

Regarding `CC1(C)CCC[C@]2(C)[C@H]3CCO[C@]3(C)CC[C@@H]12`, the Potency entry was “inactive”.

Turning to `O=C(NCC(O)CO)c1c(I)c(C(=O)NCC(O)CO)c(I)c(N(CCO)C(=O)CO)c1I` (stereo unspecified), the Potency result is “inactive”.

`CC[C@@H]([C@H](C)O)n1ncn(-c2ccc(N3CCN(c4ccc(OC[C@@H]5CO[C@@](Cn6cncn6)(c6ccc(F)cc6F)C5)cc4)CC3)cc2)c1=O`: the Potency entry is “inactive”.

As for `Clc1ccccc1CN1CCc2sccc2C1`, the Potency entry was “inactive”.

With `CN1[C@@H]2CC(OC(=O)[C@H](CO)c3ccccc3)C[C@H]1[C@@H]1O[C@@H]12` (stereo partly specified), the Potency entry is “inactive”.

On to `COc1ccc2ccccc2c1`, for which the Potency entry was “inactive”.

Regarding `COc1cc([C@@H]2c3cc4c(cc3[C@@H](O[C@@H]3O[C@@H]5CO[C@@H](C)O[C@H]5[C@H](O)[C@H]3O)[C@H]3COC(=O)[C@H]23)OCO4)cc(OC)c1O`, the Potency result is “inactive”.

For the molecule `Cc1nc(-c2ccccn2)ncc1C(=O)Nn1cc(C)c2cc(F)ccc21`, the Potency entry is “inactive”.

As to `CCCCCCCC1CCC(=O)O1` (stereo unspecified), the Potency result was “inactive”.
